In PubChem BioAssay (NCATS):
“And” between values parts separate entries of the source, which are not always exact repeats. Equal entries are not always repeated. The source made the active and inactive calls. Unless noted, calls come from the whole dose curve; as a rule, active = well fitted curve in either direction with a large enough effect (not every such curve was filed as active); inconclusive = small, poorly fitted or top-dose-only effect, or another doubt; inactive = flat fitted curve, though single readings scatter.

What was measured:
[1] = NFAT Signaling Pathway (AID 444); settings: Jurkat NFAT-bla M1, carbachol, beta-lactamase ratio, 5 h; at 17.2 µM (top of the series) unless noted;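 note: carbachol stimulus at about its EC50 of 1 µM final; % is set by controls: 0 for no effect and ±100 for the full control effect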
Outline: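 Jurkat cells carrying an NFAT-driven β-lactamase reporter and co-transfected muscarinic M1 receptor were treated with compound plus carbachol (1 uM final, an EC50 level) for 5 h at 37 °C. CCF4 loading followed for 1 h at RT; 460/530 nm ratio gave %activity.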

[2] = Stat Signaling Pathway (AID 446); settings: ME-180 (cervical carcinoma) SIE beta-lactamase reporter, IL-6 stimulated, 5 h; at 17.2 µM (top of the series) unless noted;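 note: ME-180 cervical cancer cells given 40 pM IL-6 alongside compound; SIE-controlled beta-lactamase reporter measured as 460/530 nm FRET emission ratio; % is set by controls: 0 for no effect and ±100 for the full control effect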
Outline: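 Overnight-plated ME-180 cells bearing a STAT Inducible Element beta-lactamase reporter; 5 h co-exposure to compound and 40 pM IL-6; values normalized to 300 pM IL-6 and 125 nM JAK inhibitor controls.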

[3] = target: Glucocorticoid receptor (Homo sapiens) (UniProt P04150); assay: GR-GFP Redistribution (AID 450;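 active = compounds whose dose series gives a full or clear partial fitted curve of increased nuclear translocation; inconclusive = weak partial curve or effect only at the top dose; inactive = no dose-dependent translocation response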; note: potency is the fitted concentration of half-maximal effect)
[4] = qHTS assay for small molecule agonists of the antioxidant response element (ARE) signaling pathway (AID 651741; active = well fitted activation curve with a large enough effect in the signal ratio; inconclusive = small, poorly fitted or top-dose-only effect, or effect the other way, or a change in a side signal; the % refers to the signal ratio; note: potency is the fitted concentration of half-maximal effect)
Outline: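 Beta-lactamase reporter expression driven by the antioxidant response element in HepG2 cells was detected by fluorescence with LiveBLAzer B/G FRET substrate (2 h, room temperature) following 16 h compound treatment at 37 C.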

[5] = target: Estrogen receptor (Homo sapiens) (UniProt P03372); assay: qHTS assay for small molecule agonists of estrogen receptor alpha signaling (AID 588514; calls by dose curve;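 note: 0% = vehicle only and 100% = reference agonist; nearly all actives have a fitted effect of over 70% in size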)
Outline: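 Read-out: CCF4 fluorescence from a beta-lactamase reporter in ER-alpha-UAS-bla HEK 293 cells after 18 hrs of compound exposure at 37 C. Normalized to 20 nM 17-beta-estradiol (100%) and DMSO (0%).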

[6] = target: Glucocorticoid receptor (Homo sapiens) (UniProt P04150); assay: qHTS assay for small molecule agonists of glucocorticoid receptor signaling (AID 588532; active = well fitted curve in the direction sought with a large enough effect in the signal ratio, with a control signal flat; inconclusive = small, poorly fitted or top-dose-only effect, or a change in a side signal; inactive = no such curve, though single readings can be large or run the other way; the % refers to the signal ratio;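 note: 100% = dexamethasone at 0.1 µM and 0% = DMSO only wells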); settings: HeLa MMTV-bla, beta-lactamase ratio, agonist, 18 h; stronger effect = higher value; percent of dexamethasone control, DMSO zero
Outline: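 Stimulation of a glucocorticoid response element-driven beta-lactamase gene was measured in HeLa cells. Responses were scaled between DMSO basal and 0.1 uM dexamethasone, then fitted for half-maximal stimulation.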

[7] = target: Estrogen receptor (Homo sapiens) (UniProt P03372); assay: qHTS assay for small molecule antagonists of estrogen receptor alpha signaling (AID 588513; active = well fitted curve in the direction sought with a large enough effect in the signal ratio, with a control signal flat, not every such curve was filed as active; inconclusive = small, poorly fitted or top-dose-only effect, or effect the other way, or a change in a side signal; inactive = no such curve, though single readings can be large or run the other way; the % refers to the signal ratio; note: potency is the fitted concentration of half-maximal effect)
Outline: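 Beta-lactamase reporter, antagonist mode, HEK 293 GripTite cells; 0.5nM E2 stimulus, 18 h, 37 C; CCF4 dye 2 h RT; fluorescence. IC50 and efficacy from Hill fits, normalized to E2 and DMSO.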

[8] = target: Peroxisome proliferator-activated receptor gamma (Homo sapiens) (UniProt P37231); assay: qHTS assay for small molecule agonists of peroxisome proliferator-activated receptor gamma signaling (AID 588536; active = well fitted curve in the direction sought with a large enough effect in the signal ratio, with a control signal flat, not every such curve was filed as active; inconclusive = small, poorly fitted or top-dose-only effect, or effect the other way, or a change in a side signal; inactive = no such curve, though single readings can be large or run the other way; the % refers to the signal ratio;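 note: 0% = DMSO basal wells and 100% = rosiglitazone at 2 µM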)
Outline: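 Using GeneBLAzer HEK293 cells, response was quantified by CCF4 fluorescence and normalized between basal DMSO (0%) and rosiglitazone 2 uM (100%); curves yielded half-maximal stimulation concentration and efficacy.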

[9] = target: Peroxisome proliferator-activated receptor gamma (Homo sapiens) (UniProt P37231); assay: qHTS assay for small molecule antagonists of peroxisome proliferator-activated receptor gamma signaling (AID 588537; active = well fitted inhibition curve with a large enough effect in the signal ratio, with a control signal flat, not every such curve was filed as active; inconclusive = small, poorly fitted or top-dose-only effect, or effect the other way, or a change in a side signal; the % refers to the signal ratio;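 note: reporter cells co-stimulated with 50 nM rosiglitazone agonist during compound treatment; % of control where 0% means no effect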)
Outline: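 HEK293 cells, PPAR-gamma-UAS-bla, 3000/well. Pre-incubation 6-6.5 h, 37 C. Compound titration with rosiglitazone 50 nM final, 16 h. CCF4 dye, 2 h RT, dual-emission fluorescence.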

[10] = target: Vitamin D3 receptor (Homo sapiens) (UniProt P11473); assay: qHTS assay for small molecule antagonists of vitamin D receptor signaling (AID 588541; calls by dose curve; note: potency is the fitted concentration of half-maximal effect)
Outline: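 VDR-UAS-bla HEK293T cells (2000/well, 2% charcoal-stripped FBS) were treated with titrated compounds plus 1-alpha,25-dihydroxyvitamin D3 (50 nM or 3 nM final) for 16 h at 37 C. CCF4 beta-lactamase fluorescence was read; Hill fits gave IC50.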

[11] = qHTS assay for small molecule agonists of retinoid X receptor alpha signaling (AID 588544); settings: HEK293T RXRa-UAS-bla, beta-lactamase reporter, 18 h; 530 nm emission
[12] = qHTS assay for small molecule antagonists of retinoid X receptor alpha signaling (AID 588546; active = well fitted inhibition curve with a large enough effect in the signal ratio, with a control signal flat, not every such curve was filed as active; inconclusive = small, poorly fitted or top-dose-only effect, or effect the other way, or a change in a side signal; inactive = no such curve, though single readings can be large or run the other way; the % refers to the signal ratio; note: potency is the fitted concentration of half-maximal effect); settings: HEK293T RXRa-UAS-bla, beta-lactamase ratio, antagonist mode; measured here: W530 green channel, cytotoxicity proxy
Outline: (§1)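 Beta-lactamase reporter inhibition, read as CCF4 fluorescence ratio (ex 405, em 460/530 nm) after 2 h at RT. HEK293T UAS-bla cells, 2500/well, were stimulated with 9-cis-RA at 500 or 100 nM final alongside test compound for 18 h at 37 C.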

[13] = target: Retinoic acid receptor RXR-alpha (Homo sapiens) (UniProt P19793); assay: as above; settings: HEK293T RXRa-UAS-bla, beta-lactamase ratio, antagonist mode
Outline: as §1

[14] = target: Thyroid hormone receptor beta (Homo sapiens) (UniProt P10828); assay: qHTS assay for small molecule antagonists of thyroid hormone receptor beta signaling (AID 588547; active = well fitted inhibition curve with a large enough effect in the signal ratio, with a control signal flat, not every such curve was filed as active; inconclusive = small, poorly fitted or top-dose-only effect, or effect the other way, or a change in a side signal; the % refers to the signal ratio;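 note: cells stimulated with 0.4 nM T3 agonist during compound exposure; % is set by controls: 0 for no effect and ±100 for the full control effect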); settings: TR-UAS-bla HEK293, beta-lactamase ratio, antagonist mode, 18 h
Outline: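 TR-UAS-bla GripTite HEK293 cells in 2% charcoal/dextran FBS medium were preincubated 4 h at 37 C, given compound (0.59 nM to 92 uM) plus 0.4 nM T3 (final) for 18 h, then CCF4 for 2 h at RT; Hill fit gave IC50.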

[15] = qHTS assay for small molecule activators of the nuclear factor-kappa B (NF-kB) signaling pathway (AID 651749; active = well fitted activation curve with a large enough effect in the signal ratio; inconclusive = small, poorly fitted or top-dose-only effect, or a change in a side signal; the % refers to the signal ratio; note: % of control where 0% means no effect); settings: NF-kB-bla ME-180 cells, beta-lactamase FRET ratio, 16 h; stronger effect = higher value
Outline: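 Beta-lactamase reporter expression, controlled by NF-kB response elements in ME-180 cells, was quantified fluorometrically via FRET disruption; cells at 2,000/well had been incubated with 23 nL test compound for 16 hr.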

[16] = target: Glucocorticoid receptor (Homo sapiens) (UniProt P04150); assay: qHTS assay for small molecule antagonists of glucocorticoid receptor signaling (AID 588533; active = well fitted inhibition curve with a large enough effect in the signal ratio, with a control signal flat, not every such curve was filed as active; inconclusive = small, poorly fitted or top-dose-only effect, or effect the other way, or a change in a side signal; the % refers to the signal ratio;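 note: cells stimulated with 2 nM dexamethasone as agonist; potency is the fitted concentration of half-maximal effect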)
Outline: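 Antagonist-mode qHTS: compound titrations added to GRE-bla HeLa cells, then dexamethasone 2 nM final; 18 h, 37 C. CCF4 FRET fluorescence normalized to dexamethasone and DMSO; IC50 from Hill fit.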

[17] = target: Bile acid receptor (Homo sapiens) (UniProt Q96RI1); assay: qHTS assay for small molecule antagonists of farnesoid X receptor signaling (AID 588526; calls by dose curve; note: % is set by controls: 0 for no effect and ±100 for the full control effect)
Outline: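 Concentration-response titrations were fitted to the Hill equation for half-maximal inhibition and maximal response, with data normalised to 50 uM chenodeoxycholic acid and DMSO control wells. Cells: FXR-UAS-bla HEK293T, dialyzed FBS.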

Sequence of Glucocorticoid receptor (Homo sapiens) (P04150 whole entry, looked up): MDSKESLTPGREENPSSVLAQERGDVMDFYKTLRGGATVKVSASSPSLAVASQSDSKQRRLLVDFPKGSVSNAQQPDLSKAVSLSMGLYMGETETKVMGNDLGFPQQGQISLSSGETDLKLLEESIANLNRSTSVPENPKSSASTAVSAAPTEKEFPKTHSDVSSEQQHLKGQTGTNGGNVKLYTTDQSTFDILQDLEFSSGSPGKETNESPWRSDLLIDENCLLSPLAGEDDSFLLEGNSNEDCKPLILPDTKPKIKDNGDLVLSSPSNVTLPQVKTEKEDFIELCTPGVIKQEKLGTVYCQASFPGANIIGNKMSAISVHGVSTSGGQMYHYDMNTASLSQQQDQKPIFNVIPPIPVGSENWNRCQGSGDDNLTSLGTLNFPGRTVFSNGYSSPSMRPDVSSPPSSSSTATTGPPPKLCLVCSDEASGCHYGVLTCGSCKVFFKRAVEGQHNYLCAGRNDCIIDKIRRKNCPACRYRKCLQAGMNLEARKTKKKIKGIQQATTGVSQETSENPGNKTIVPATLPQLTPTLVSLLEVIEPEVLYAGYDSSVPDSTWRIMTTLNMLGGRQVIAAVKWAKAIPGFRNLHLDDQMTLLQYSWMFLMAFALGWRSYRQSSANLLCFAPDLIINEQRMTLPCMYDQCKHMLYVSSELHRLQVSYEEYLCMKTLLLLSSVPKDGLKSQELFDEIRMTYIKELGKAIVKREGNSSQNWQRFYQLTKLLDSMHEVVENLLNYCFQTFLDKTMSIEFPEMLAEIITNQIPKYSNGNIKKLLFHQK
Sequence of Vitamin D3 receptor (Homo sapiens) (P11473 whole entry, looked up): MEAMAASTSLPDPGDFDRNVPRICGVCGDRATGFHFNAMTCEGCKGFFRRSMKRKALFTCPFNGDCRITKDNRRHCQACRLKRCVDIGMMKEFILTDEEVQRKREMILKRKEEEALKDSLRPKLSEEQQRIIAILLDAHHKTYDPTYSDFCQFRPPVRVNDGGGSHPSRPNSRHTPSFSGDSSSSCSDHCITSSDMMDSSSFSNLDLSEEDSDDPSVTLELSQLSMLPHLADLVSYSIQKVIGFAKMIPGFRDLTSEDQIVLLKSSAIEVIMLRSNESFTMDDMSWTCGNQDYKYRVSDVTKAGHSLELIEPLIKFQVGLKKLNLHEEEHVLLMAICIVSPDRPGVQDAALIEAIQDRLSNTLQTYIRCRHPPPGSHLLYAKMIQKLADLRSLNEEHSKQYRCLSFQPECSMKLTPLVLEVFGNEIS
Sequence of Retinoic acid receptor RXR-alpha (Homo sapiens) (P19793 whole entry, looked up): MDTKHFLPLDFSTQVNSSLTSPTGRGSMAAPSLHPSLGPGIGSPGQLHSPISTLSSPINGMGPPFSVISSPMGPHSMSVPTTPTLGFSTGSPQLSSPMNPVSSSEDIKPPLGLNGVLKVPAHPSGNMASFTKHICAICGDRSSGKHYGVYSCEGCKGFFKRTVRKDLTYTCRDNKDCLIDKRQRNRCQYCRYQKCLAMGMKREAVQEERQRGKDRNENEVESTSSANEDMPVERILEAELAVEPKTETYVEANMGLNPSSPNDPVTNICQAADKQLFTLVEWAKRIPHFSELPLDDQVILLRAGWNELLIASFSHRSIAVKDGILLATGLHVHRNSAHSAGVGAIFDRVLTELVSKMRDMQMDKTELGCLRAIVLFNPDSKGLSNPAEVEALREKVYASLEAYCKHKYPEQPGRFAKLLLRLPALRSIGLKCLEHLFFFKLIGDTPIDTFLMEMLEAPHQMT
Sequence of Estrogen receptor (Homo sapiens) (P03372 whole entry, looked up): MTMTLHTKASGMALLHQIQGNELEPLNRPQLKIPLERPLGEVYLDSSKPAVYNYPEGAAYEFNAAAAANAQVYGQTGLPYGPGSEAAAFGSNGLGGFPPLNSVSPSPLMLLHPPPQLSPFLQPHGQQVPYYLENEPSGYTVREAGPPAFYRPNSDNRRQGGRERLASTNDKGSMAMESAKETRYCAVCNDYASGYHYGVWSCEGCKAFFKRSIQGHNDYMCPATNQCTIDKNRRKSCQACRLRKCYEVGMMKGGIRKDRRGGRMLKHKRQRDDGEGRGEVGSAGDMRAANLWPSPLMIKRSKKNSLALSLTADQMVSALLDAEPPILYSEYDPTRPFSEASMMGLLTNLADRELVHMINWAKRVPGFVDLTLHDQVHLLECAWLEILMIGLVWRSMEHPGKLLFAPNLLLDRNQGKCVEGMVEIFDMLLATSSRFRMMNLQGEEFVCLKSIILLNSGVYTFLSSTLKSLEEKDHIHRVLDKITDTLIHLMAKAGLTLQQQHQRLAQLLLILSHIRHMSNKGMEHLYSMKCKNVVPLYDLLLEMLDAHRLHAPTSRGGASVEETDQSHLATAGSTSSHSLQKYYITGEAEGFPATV
Sequence of Peroxisome proliferator-activated receptor gamma (Homo sapiens) (P37231 whole entry, looked up): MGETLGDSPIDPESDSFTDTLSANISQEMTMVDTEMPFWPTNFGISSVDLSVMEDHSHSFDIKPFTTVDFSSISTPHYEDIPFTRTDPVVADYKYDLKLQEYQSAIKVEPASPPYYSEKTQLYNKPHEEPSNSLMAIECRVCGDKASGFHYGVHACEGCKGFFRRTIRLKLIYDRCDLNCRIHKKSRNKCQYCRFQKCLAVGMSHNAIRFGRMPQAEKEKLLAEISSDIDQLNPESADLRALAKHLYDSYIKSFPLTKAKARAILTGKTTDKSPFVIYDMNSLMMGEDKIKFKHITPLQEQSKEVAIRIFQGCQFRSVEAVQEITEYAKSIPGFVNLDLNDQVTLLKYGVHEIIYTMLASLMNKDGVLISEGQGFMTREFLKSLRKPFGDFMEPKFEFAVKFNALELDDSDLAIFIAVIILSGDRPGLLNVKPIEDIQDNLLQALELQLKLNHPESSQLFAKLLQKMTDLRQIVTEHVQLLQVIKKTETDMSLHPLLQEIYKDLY
Sequence of Thyroid hormone receptor beta (Homo sapiens) (P10828 whole entry, looked up): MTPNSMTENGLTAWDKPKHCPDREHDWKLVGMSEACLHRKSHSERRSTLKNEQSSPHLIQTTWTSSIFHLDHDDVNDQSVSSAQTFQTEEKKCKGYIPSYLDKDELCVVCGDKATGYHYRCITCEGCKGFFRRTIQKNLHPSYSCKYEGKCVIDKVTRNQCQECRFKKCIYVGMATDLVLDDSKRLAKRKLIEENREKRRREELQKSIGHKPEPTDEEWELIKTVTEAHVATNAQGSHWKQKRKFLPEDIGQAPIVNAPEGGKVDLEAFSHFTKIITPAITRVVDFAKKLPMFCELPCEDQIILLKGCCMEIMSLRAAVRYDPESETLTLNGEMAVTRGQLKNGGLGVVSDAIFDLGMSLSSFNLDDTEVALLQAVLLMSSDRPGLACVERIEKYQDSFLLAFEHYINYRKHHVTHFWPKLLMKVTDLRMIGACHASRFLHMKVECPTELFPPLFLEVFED
Sequence of Bile acid receptor (Homo sapiens) (Q96RI1 whole entry, looked up): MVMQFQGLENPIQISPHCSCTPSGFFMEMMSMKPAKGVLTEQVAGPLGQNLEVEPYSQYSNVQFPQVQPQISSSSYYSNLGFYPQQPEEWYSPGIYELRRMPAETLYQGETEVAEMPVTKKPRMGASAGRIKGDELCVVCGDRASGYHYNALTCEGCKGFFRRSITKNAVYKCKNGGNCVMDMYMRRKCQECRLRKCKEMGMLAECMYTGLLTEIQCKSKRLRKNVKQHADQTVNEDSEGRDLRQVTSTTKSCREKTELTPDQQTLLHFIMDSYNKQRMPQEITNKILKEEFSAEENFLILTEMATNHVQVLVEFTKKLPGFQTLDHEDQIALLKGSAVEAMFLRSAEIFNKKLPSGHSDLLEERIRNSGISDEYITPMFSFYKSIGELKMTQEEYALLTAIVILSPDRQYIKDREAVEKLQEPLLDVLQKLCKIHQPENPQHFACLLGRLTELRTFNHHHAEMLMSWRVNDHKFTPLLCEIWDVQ

Q: For COc1ccc(C2/C(=C(/O)c3ccc(OC(C)C)cc3)C(=O)C(=O)N2CCCN2CCOCC2)cc1 (centres undefined), which activity change, negative = inhibition [1] is on record?
A: The activity change, negative = inhibition was -1.06% (inactive).

Q: And the activity, negative = inhibition [2]?
A: The activity, negative = inhibition was -10.9% (inactive).

Q: And the Potency [3]?
A: The Potency was > 20.6 µM (inactive).

Q: Which activity change, negative = inhibition [1] does the source give for CN1CCc2c(C#N)c(N3CCCCC3)nc(NCc3ccccc3)c2C1 here?
A: The activity change, negative = inhibition was -7.69% (inactive).

Q: And the activity, negative = inhibition [2]?
A: The activity, negative = inhibition was -16.2% (inactive).

Q: And the Potency [3]?
A: The Potency was > 20.6 µM (inactive).

Q: With Nc1ccc2cc3ccccc3cc2c1 as the molecule, how does the Potency [4] read?
A: The Potency was 2.37 µM (active).

Q: For Nc1c(Br)cc2oc(-c3ccccc3)nc2c1Br, which activity change, negative = inhibition [1] is on record?
A: The activity change, negative = inhibition was 4.7% (inactive).

Q: What about the activity, negative = inhibition [2] of the same molecule?
A: The activity, negative = inhibition was 14.6% (inactive).

Q: What about the Potency [3] of the same molecule?
A: Its Potency is > 20.6 µM (inactive).

Q: With c1cc(OCC2CO2)cc(OCC2CO2)c1 (centres undefined) as the molecule, how does the outcome [5] read?
A: Its outcome is “inactive”.

Q: What about the activation [6] of the same molecule?
A: The activation was 4.18% (inactive) and -8.77% (inactive).

Q: With ClC1=C(Cl)C(Cl)(Cl)C(Cl)=C1Cl as the molecule, how does the Potency [7] read?
A: Its Potency is “inactive”.

Q: And the outcome [5]?
A: The outcome was “inactive”.

Q: What about the activation [6] of the same molecule?
A: The activation was 4.1% (inactive) and -7.79% (inactive).

Q: And the outcome [8]?
A: Its outcome is “inactive”.

Q: And the Potency [9]?
A: Its Potency is “inactive”.

Q: And the Potency [10]?
A: Its Potency is “inactive”.

Q: And the max response [11]?
A: The max response was -6.21% and -5.28%.

Q: And the max response [12]?
A: The max response was 5.17% and -3.52%.

Q: What about the max response [13] of the same molecule?
A: The max response was -8.53% (inactive) and -12% (inactive).

Q: And the activity change % (negative = inhibition) [14]?
A: Its activity change % (negative = inhibition) is -17.2% (inactive) and -1.82% (inactive).

Q: What about the activation [15] of the same molecule?
A: Its activation is -0.183% (inactive) and -0.468% (inactive).

Q: With CCCc1[nH]nc2c1C(c1cccc(OC)c1)C(C#N)=C(N)O2 (centres undefined) as the molecule, how does the activity change, negative = inhibition [1] read?
A: Its activity change, negative = inhibition is 1.34% (inactive).

Q: And the activity, negative = inhibition [2]?
A: Its activity, negative = inhibition is -24.8% (inactive).

Q: What does the source list for N#CC(C(=O)Nc1ccc(Cl)c(Cl)c1)=C1Nc2ccccc2N1?
A: activity change, negative = inhibition [1]: -3.6% (inactive); activity, negative = inhibition [2]: -4.82% (inactive)

Q: With Oc1ccc2cc(SSc3ccc4cc(O)ccc4c3)ccc2c1 as the molecule, how does the Potency [4] read?
A: Its Potency is 13.3 µM (active).

Q: And the activation [15]?
A: Its activation is 0.682% (inactive).

Q: Which Potency [7] does the source give for CCC(C)Nc1ccc(NC(C)CC)cc1 (centres undefined) here?
A: Its Potency is 6.31 µM [inconclusive] (active).

Q: And the activation [6]?
A: The activation was 1.29% (inactive) and -5.53% (inactive).

Q: And the Potency [16]?
A: The Potency was 35.5 µM (active).

Q: And the Potency [10]?
A: The Potency was 6.31 µM (active).

Q: What about the max response [12] of the same molecule?
A: Its max response is -40%.

Q: What about the Potency [13] of the same molecule?
A: Its Potency is 28.2 µM (active).

Q: With Cc1cc(=O)n2[nH]cnc2n1 as the molecule, how does the activity change, negative = inhibition [1] read?
A: The activity change, negative = inhibition was 10.4% (inactive).

Q: And the activity, negative = inhibition [2]?
A: Its activity, negative = inhibition is 13.7% (inactive).

Q: Which Potency [17] does the source give for Cc1cc(Nc2ccc(O)cc2)ccc1N here?
A: The Potency was “inactive”.

Q: What about the Potency [10] of the same molecule?
A: Its Potency is “inactive”.

Q: And the max response [11]?
A: The max response was -10.3%.

Q: What about the max response [12] of the same molecule?
A: The max response was -15.7%.

Q: And the max response [13]?
A: Its max response is 21.4% (inactive).

Q: And the activity change % (negative = inhibition) [14]?
A: Its activity change % (negative = inhibition) is -8.81% (inactive).

Q: Which results are given for CC1(C)CC(=O)C(C=NCCN2CCN(C(=O)C34CC5CC(CC(C5)C3)C4)CC2)=C(O)C1?
A: activity change, negative = inhibition [1]: 9.88% (inactive); activity, negative = inhibition [2]: 7.24% (inactive); Potency [3]: > 20.6 µM (inactive)

Q: What does the source list for C=CCn1c(SCC(=O)c2ccccc2)nnc1-c1ccc2c(c1)OCO2?
A: activity change, negative = inhibition [1]: 16.5% (inactive); activity, negative = inhibition [2]: -9.25% (inactive); Potency [3]: > 20.6 µM (inactive)

Q: Which activation [6] does the source give for O=C1OC(O)C(C(Cl)Cl)=C1Cl (centres undefined) here?
A: The activation was -17.9% (inactive).

Q: And the Potency [10]?
A: The Potency was 44.7 µM (active).

Q: What about the max response [12] of the same molecule?
A: The max response was -8.4%.

Q: What about the max response [13] of the same molecule?
A: The max response was -25.5% (inactive).

Q: What about the Potency [4] of the same molecule?
A: The Potency was 29.8 µM (active).

Q: And the activation [15]?
A: Its activation is -0.496% (inactive).

Q: For CC/C(=C(\c1ccccc1)c1ccc(OCCN(C)C)cc1)c1ccc(O)cc1, which activation [6] is on record?
A: Its activation is 5.28% (inactive).

Q: Which results are given for C/C=C1\C(=O)C[C@H]2[C@@H]3CCC4=CC(=O)CC[C@]4(C)[C@H]3CC[C@]12C?
A: Potency [4]: 2.98 µM (active); activation [15]: -4.79% (inactive)

Q: With C=CC(=O)OCC(CO)(COC(=O)C=C)COC(=O)C=C as the molecule, how does the activation [6] read?
A: Its activation is -3.48% (inactive) and -11.6% (inactive).

Q: For C=C(C)c1ccccc1, which Potency [17] is on record?
A: The Potency was “inactive”.

Q: What about the Potency [10] of the same molecule?
A: Its Potency is “inactive”.

Q: What about the max response [11] of the same molecule?
A: Its max response is -11%.

Q: What about the max response [12] of the same molecule?
A: Its max response is -0.247%.

Q: And the max response [13]?
A: Its max response is -3.16% (inactive).

Q: What about the activity change % (negative = inhibition) [14] of the same molecule?
A: Its activity change % (negative = inhibition) is 2.47% (inactive).

Q: What about the activation [15] of the same molecule?
A: Its activation is 1.11% (inactive).

Q: Which Potency [7] does the source give for C=CC(=O)OCCOCCOC(=O)C=C here?
A: Its Potency is 35.5 µM [inconclusive] (active).

Q: And the Potency [16]?
A: Its Potency is 44.7 µM (active).

Q: What about the Potency [4] of the same molecule?
A: Its Potency is 47.3 µM (active).
